The supplement of paper PMC9801561
± gives the standard deviation of the averaged measurements.

Tests used:
[1] = test system: Escherichia coli Nissle 1917; test: area under OmniLog respiration curve over 48 h (OmniLog units x h); higher = more growth / nutrient utilisation; extreme values may be limits of the assay; conditions: incubation: 48 h, 37 °C
[2] = test system: Escherichia coli Nissle 1917; test: DuctApe activity index of respiration/growth curve (0 no growth to 9 maximum) (index 0-9); higher = more growth / nutrient utilisation, active = 3 or more; extreme values may be limits of the assay; conditions: incubation: 48 h, 37 °C
[3] = nutrient role: sole nitrogen source (pyruvate carbon)
[4] = nutrient role: C-Source, alcohol
[5] = nutrient role: C-Source, carbohydrate
[6] = nutrient role: sole phosphorus source (pyruvate carbon)
[7] = nutrient role: sole sulfur source (pyruvate carbon)
[8] = nutrient role: C-Source, carboxylic acid
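Throughout, for DuctApe activity index of respiration/growth curve (0 no growth to 9 maximum): biolog PM4 phosphorus and sulfur plates, tetrazolium violet dye reduction read in the OmniLog every 15 min, kinetic curves scored by DuctApe, each plate run in triplicate.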

**Q.** NCCc1c[nH]cn1 [Histamine] was tested. Which “area under OmniLog respiration curve” value [1, 3] did it give?
**A.** 5.03 ± 0.54

**Q.** And the DuctApe activity index [2, 3]?
**A.** 0 (inactive)

**Q.** Which results are given for O=C(CO)CO [Dihydroxyacetone]?
**A.** area under OmniLog respiration curve [1, 4]: 6280 ± 820; DuctApe activity index [2, 4]: 7 (active)

**Q.** For N[C@H](CCC(=O)O)C(=O)O [D-Glutamic acid], which “area under OmniLog respiration curve” value [1, 3] is on record?
**A.** 57.1 ± 89

**Q.** And the DuctApe activity index [2, 3]?
**A.** 0.667 (inactive)

**Q.** Which results are given for OC[C@H]1O[C@@H](O[C@@H]2[C@@H](CO)OC(O)(CO)[C@H]2O)[C@H](O)[C@@H](O)[C@H]1O (mixture of isomers) [Lactulose]?
**A.** area under OmniLog respiration curve [1, 5]: 8170 ± 840; DuctApe activity index [2, 5]: 8 (active)

**Q.** With CC(O)C(C)O (configuration not stated) [2,3-Butanediol] as the compound, how does the “area under OmniLog respiration curve” value [1, 4] read?
**A.** 20.2 ± 16

**Q.** What about the DuctApe activity index [2, 4] of the same compound?
**A.** 0 (inactive)

**Q.** What does the source list for OC[C@H]1O[C@H](OC[C@H]2O[C@H](O[C@]3(CO)O[C@H](CO)[C@@H](O)[C@@H]3O)[C@H](O)[C@@H](O)[C@@H]2O)[C@H](O)[C@@H](O)[C@H]1O [D-Raffinose]?
**A.** area under OmniLog respiration curve [1, 5]: 6090 ± 450; DuctApe activity index [2, 5]: 7 (active)

**Q.** With C[C@H](N)C(=O)N[C@@H](Cc1cnc[nH]1)C(=O)O as the compound, how does the “area under OmniLog respiration curve” value [1, 3] read?
**A.** 6900 ± 1400

**Q.** And the DuctApe activity index [2, 3]?
**A.** 7.67 (active)

**Q.** Which results are given for O=c1[nH]c(=O)c2nc[nH]c2[nH]1 [Xanthine]?
**A.** area under OmniLog respiration curve [1, 3]: 2650 ± 1100; DuctApe activity index [2, 3]: 4 (active)

**Q.** N[C@@H]1[C@@H](O)[C@H](O)[C@@H](COP(=O)(O)O)O[C@@H]1O [D-Glucosamine-6-Phosphate] was tested. Which “area under OmniLog respiration curve” value [1, 6] did it give?
**A.** 9120 ± 620

**Q.** What about the DuctApe activity index [2, 6] of the same compound?
**A.** 8.67 (active)

**Q.** Which results are given for CC(C)[C@@H](N)C(=O)O [D-Valine]?
**A.** area under OmniLog respiration curve [1, 3]: 469 ± 470; DuctApe activity index [2, 3]: 0.667 (inactive)

**Q.** With O=C(O)CP(=O)(O)O [Phosphono Acetic acid] as the compound, how does the “area under OmniLog respiration curve” value [1, 6] read?
**A.** 143 ± 120

**Q.** And the DuctApe activity index [2, 6]?
**A.** 1.33 (inactive)

**Q.** Which “area under OmniLog respiration curve” value [1, 5] does the source give for OC[C@@H](O)[C@@H](O)[C@H](O)[C@@H](O)CO [D-Sorbitol] here?
**A.** 8340 ± 910

**Q.** And the DuctApe activity index [2, 5]?
**A.** 8.33 (active)

**Q.** Which results are given for O=C(O)CC[C@@H](C(=O)O)N1C(=O)c2ccccc2C1=O [N-Phthaloyl-L-Glutamic acid]?
**A.** area under OmniLog respiration curve [1, 3]: 4540 ± 1100; DuctApe activity index [2, 3]: 6 (active)

**Q.** What does the source list for CC(=O)N[C@@H](CS)C(=O)O [N-Acetyl-L-Cysteine]?
**A.** area under OmniLog respiration curve [1, 7]: 55.4 ± 54; DuctApe activity index [2, 7]: 0.333 (inactive)

**Q.** Which “area under OmniLog respiration curve” value [1, 3] does the source give for NC(=O)NC(N)=O [Biuret] here?
**A.** 3650 ± 1400

**Q.** What about the DuctApe activity index [2, 3] of the same compound?
**A.** 5 (active)

**Q.** Which results are given for Nc1nc2c(ncn2[C@@H]2O[C@H](CO)[C@@H](OP(=O)(O)O)[C@H]2O)c(=O)[nH]1 [Guanosine 3`-Monophosphate]?
**A.** area under OmniLog respiration curve [1, 6]: 9730 ± 510; DuctApe activity index [2, 6]: 9 (active)

**Q.** Which “area under OmniLog respiration curve” value [1, 8] does the source give for O=C(O)[C@@H](O)[C@H](O)[C@H](O)[C@@H](O)C(=O)O [Mucic acid] here?
**A.** 8240 ± 630

**Q.** And the DuctApe activity index [2, 8]?
**A.** 8.33 (active)

**Q.** With O=C(O)CO [Glycolic acid] as the compound, how does the “area under OmniLog respiration curve” value [1, 8] read?
**A.** 7210 ± 370

**Q.** What about the DuctApe activity index [2, 8] of the same compound?
**A.** 7.67 (active)

**Q.** Which results are given for NC=O [Formamide]?
**A.** area under OmniLog respiration curve [1, 3]: 38.4 ± 58; DuctApe activity index [2, 3]: 0 (inactive)

**Q.** For CCCCCN [N-Amylamine], which “area under OmniLog respiration curve” value [1, 3] is on record?
**A.** 12.9 ± 14

**Q.** And the DuctApe activity index [2, 3]?
**A.** 0 (inactive)

**Q.** What does the source list for N[C@@H](C(=O)O)[C@@H](O)[C@H](O)[C@H](O)CO [D-Glucosaminic acid]?
**A.** area under OmniLog respiration curve [1, 8]: 1010 ± 670; DuctApe activity index [2, 8]: 2 (inactive)

**Q.** With O=P(O)(O)OC[C@H]1OC(O)[C@@H](O)[C@@H](O)[C@@H]1O (stereo partly drawn) [D-Mannose-6-Phosphate] as the compound, how does the “area under OmniLog respiration curve” value [1, 6] read?
**A.** 8540 ± 570

**Q.** And the DuctApe activity index [2, 6]?
**A.** 8.33 (active)

**Q.** How did the “area under OmniLog respiration curve” value [1, 8] turn out when O=C(O)[C@@H](O)[C@H](O)C(=O)O [D-Tartaric acid] was run?
**A.** 8.46 ± 6.5

**Q.** And the DuctApe activity index [2, 8]?
**A.** 0 (inactive)

**Q.** O=C(O)CCC(=O)C(=O)O [a-Ketoglutaric acid] was tested. Which “area under OmniLog respiration curve” value [1, 8] did it give?
**A.** 5770 ± 360

**Q.** What about the DuctApe activity index [2, 8] of the same compound?
**A.** 6.67 (active)

**Q.** Nc1ncnc2c1ncn2[C@@H]1O[C@H](COP(=O)(O)O)[C@@H](O)[C@H]1O [Adenosine 5`-Monophosphate] was tested. Which “area under OmniLog respiration curve” value [1, 6] did it give?
**A.** 9380 ± 770

**Q.** What about the DuctApe activity index [2, 6] of the same compound?
**A.** 8.67 (active)

**Q.** O=C(O)CCC(=O)O [Succinic acid] was tested. Which “area under OmniLog respiration curve” value [1, 8] did it give?
**A.** 9020 ± 680

**Q.** What about the DuctApe activity index [2, 8] of the same compound?
**A.** 8.67 (active)

**Q.** CC(O)C(N)=O (racemic) [DL-Lactamide] was tested. Which “area under OmniLog respiration curve” value [1, 3] did it give?
**A.** 57 ± 91

**Q.** And the DuctApe activity index [2, 3]?
**A.** 0 (inactive)

**Q.** Which results are given for C[C@@H](O)CC(=O)O [b-Hydroxybutyric acid]?
**A.** area under OmniLog respiration curve [1, 8]: 186 ± 53; DuctApe activity index [2, 8]: 1 (inactive)

**Q.** What does the source list for O[C@@H]1[C@H](O)[C@H](O)CO[C@H]1O [D-Ribose]?
**A.** area under OmniLog respiration curve [1, 5]: 9520 ± 880; DuctApe activity index [2, 5]: 8.67 (active)

**Q.** Which results are given for O=P(O)(O)O [Phosphate]?
**A.** area under OmniLog respiration curve [1, 6]: 9750 ± 430; DuctApe activity index [2, 6]: 9 (active)

**Q.** Which results are given for CO[C@@H]1O[C@H](CO)[C@@H](O)[C@H](O)[C@H]1O [b-Methyl-D-Glucoside]?
**A.** area under OmniLog respiration curve [1, 5]: 6700 ± 470; DuctApe activity index [2, 5]: 7.33 (active)

**Q.** Which results are given for NCCOP(=O)(O)O [O-Phosphoryl-Ethanolamine]?
**A.** area under OmniLog respiration curve [1, 6]: 8740 ± 290; DuctApe activity index [2, 6]: 8.67 (active)

**Q.** With NC(CCSCC(N)C(=O)O)C(=O)O (configuration not stated) [Cystathionine] as the compound, how does the “area under OmniLog respiration curve” value [1, 7] read?
**A.** 4100 ± 130

**Q.** And the DuctApe activity index [2, 7]?
**A.** 6 (active)

**Q.** With OC[C@H]1O[C@@H](n2cnc3c(O)nc(O)nc32)[C@H](O)[C@@H]1O [Xanthosine] as the compound, how does the “area under OmniLog respiration curve” value [1, 3] read?
**A.** 2070 ± 1300

**Q.** And the DuctApe activity index [2, 3]?
**A.** 4 (active)

**Q.** What does the source list for O=C(O)c1ccc(O)cc1 [4-Hydroxybenzoic acid]?
**A.** area under OmniLog respiration curve [1, 8]: 4.72; DuctApe activity index [2, 8]: 0 (inactive)

**Q.** Which “area under OmniLog respiration curve” value [1, 5] does the source give for OCC(O)CO [Glycerol] here?
**A.** 7310 ± 730

**Q.** What about the DuctApe activity index [2, 5] of the same compound?
**A.** 7.67 (active)

**Q.** What does the source list for OC[C@@]12OC[C@@H](O1)[C@@H](O)[C@@H](O)[C@@H]2O [Sedoheptulosan]?
**A.** area under OmniLog respiration curve [1, 5]: 201 ± 160; DuctApe activity index [2, 5]: 1.33 (inactive)

**Q.** Which “area under OmniLog respiration curve” value [1, 5] does the source give for C[C@@H]1OC(O)[C@H](O)[C@H](O)[C@H]1O (stereo partly drawn) [L-Rhamnose] here?
**A.** 6960 ± 610

**Q.** What about the DuctApe activity index [2, 5] of the same compound?
**A.** 7.33 (active)

**Q.** Which “area under OmniLog respiration curve” value [1, 3] does the source give for C[C@H](N)C(=O)N[C@@H](CC(=O)O)C(=O)O here?
**A.** 9150 ± 1000

**Q.** And the DuctApe activity index [2, 3]?
**A.** 8.67 (active)

**Q.** Which “area under OmniLog respiration curve” value [1, 5] does the source give for OC[C@@H](O)C(O)[C@H](O)CO [D-Arabitol] here?
**A.** 4.72

**Q.** What about the DuctApe activity index [2, 5] of the same compound?
**A.** 0 (inactive)

**Q.** For NC(=O)NC1NC(=O)NC1=O (configuration not stated) [Allantoin], which “area under OmniLog respiration curve” value [1, 3] is on record?
**A.** 500 ± 670

**Q.** And the DuctApe activity index [2, 3]?
**A.** 1.67 (inactive)
